Over roughly 4,500 sequences, “median log2 fold change of GCK-ALFA target abundance (FLAG IP / Myc IP barcode read proportion)” has its median near 0.078; the lowest 2% begin near -0.6. Only a selection was taken, and the lowest values are over-represented in it overall.
B1: GBRAP_184_5289 (protein)
chain: MVEEVVIEAENAEEAIKKIKEAAEKAKKEGKKLRLYLFLKNVDVEGFKKIAELLKELKEEGIIEDAIVEILDERTEEETDKFVEIADKAGIRLVIALSDE
B2: GBRAP_128_3375 (protein)
chain: VNEEFLKEIEELVEKMLESSVEEVRELTKKIVELLSKASLEEQEAAVEIILEKLPEFSVEKLEAIADVLREERKKASPELQELLADVEVEALNEAEEKEE
B3: GBRAP_184_5038 (protein)
chain: AIKEVTIEAKDLEELKAKLAELEEEMKNFKGDLIVHVKSPKFTKEMVEELMSTLKNMLDKGYISSATVGLDGEMTEEVVDLAVKLADEAGIKVVLALDEE
B4: GBRAP_11_2726 (protein)
chain: RKETILKFAKEAEALAKEIEKLIKEGPTKEGLEKLAKKAKALYEAAKKAGLPEDIVETLKIAAELLKEAIADPKNAEKYLREAAAAFRVAAGLLLLEAEE
B5: GBRAP_14_3852 (protein)
chain: IEELIKAVEETAKETKEMAKEVLPEHAEEVNKKIEELAKKIIKKIKEENLNKEEVAELMDEFAEELAKFIKEKGFANETEIAAIRATILNEAALKLDEIE
B6: GBRAP_150_3939 (protein)
chain: DLEELLLLAQGIETDLELALEPGFDKLKLAERALELAKDIAKESDEELKKLAEELIKLLEEAIKAIKAGAEEKEIQKLLEEALRKARELIEEIEKKIEEE
B7: GBRAP_9_7172 (protein)
chain: LKAAAAAAIAELREARDFILEIAPEAAAGAVDAAFDALIAALEAARADPTVTPEQFEATLAAGFAAIRAAAAAHLSPEVAAAVETEMLTVRDIADEKLDE
B8: GBRAP_95_7026 (protein)
chain: EDDQLLVDSLTEVLETYVDLGDEERAREAARRLVRALRENGILPLPKSISVEAAKLILEVALEELDLEELEALAKQLIEATKDEEVRKYAEAKIAEKRAR

molecular target: GABARAP, O95166; assay: median log2 fold change of GCK-ALFA target abundance (FLAG IP / Myc IP barcode read proportion) (log2 ratio); each designed protein is fused to an ALFA-tag nanobody in HEK293 cells to bring the named protein to FLAG-tagged glucokinase (GCK); Myc marks an untargeted standard; higher = target protein stabilised (more abundant); conditions: target protein: 3xFLAG-MCP-GCK-ALFA reporter; HEK293 landing pad (RPLP)
Sequence (O95166 whole entry, the tested form may be a part): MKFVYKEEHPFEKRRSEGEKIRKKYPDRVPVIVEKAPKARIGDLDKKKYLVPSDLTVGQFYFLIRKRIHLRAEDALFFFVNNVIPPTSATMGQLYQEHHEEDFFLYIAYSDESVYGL
Summary of the method: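 HEK293 landing-pad cells received a recombined binder library fused to the ALFA nanobody and were induced with 2 μg mL^−1 doxycycline, then transfected with a plasmid encoding a FLAG-tagged target and a Myc-tagged standard. Lysates were collected after 48 h for anti-FLAG and anti-Myc immunoprecipitation, and the circular RNA barcodes were reverse transcribed, amplified and sequenced. Target abundance for each binder is the median log2 ratio of FLAG to Myc barcode read proportions. Barcodes had to reach a proportion of at least 10^−7 in both replicates, each binder needed at least 3 barcodes per replicate, a pseudocount of 10^−6 was applied, and the two replicates were pooled.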

Row | Binder | median log2 fold change
1 | B1 | -0.121
2 | B2 | 0.132
3 | B3 | 0.0979
4 | B4 | 0.0545
5 | B5 | 0.15
6 | B6 | 0.139
7 | B7 | -0.00921
8 | B8 | 0.182

Source: the supplement of paper PMC12632987
